The full data set covers some 7,900 targets. This sample favours those with a hit. About 0.6% of all pairs of compound and target were hits. Unmarked numbers belong to inactive results.
Assays:
Assay in all cases: log2 fold change, soluble protein after heating vs DMSO (PISA); higher = thermal stabilisation; K562 cells, 10 uM, 30 min; active = over 0.2 and 3.5 SD of the protein, either way, in both replicates (recomputed)
erlotinib = compound: C#Cc1cccc(Nc2ncnc3cc(OCCOC)c(OCCOC)cc23)c1 [erlotinib]
Outline: (§1)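 For each measurement, 10 μM compound was applied for 30 min to K562 cells at 2×10^6 cells/mL. Aliquots were heated for 3 min across 48°C-58°C, pooled, and extracted in PBS with 0.5% NP-40 at 4°C; the supernatant after 21,000xg for 90 min was soluble protein. This was quantified by TMTpro 16plex LC-MS/MS with channel sums equalised, and thermal stability was reported relative to control samples from duplicates, on a log2 fold-change scale.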

[1] = compound: C/C(=N\NC(=O)C1=CC(=CC=C1)S(=O)(=O)N2CCOCC2)/C3=C(C=CC(=C3)Cl)O
Outline: as §1

[2] = compound: C1=CC(=C(C=C1Cl)C2=NC3=NC=CN=C3C(=N2)NC4=CC=NC=C4)F
Outline: as §1

[3] = compound: C1=CC(=CC=C1C2=NC3=C(N2)C=C(C=C3)C(=O)N)OC4=CC=C(C=C4)Cl
Outline: as §1

[4] = compound: C1=CC2=C(C=CC(=C2)/C=C\3/C(=O)NC(=NCC4=CC=CS4)S3)N=C1
Outline: as §1

[5] = compound: C1=CC2=NC=CN=C2C=C1/C=C/3\C(=O)NC(=O)S3
Outline: as §1

[6] = compound: C1=CC=C(C=C1)C2=NC(=C(N2)C3=CC=NC=C3)C4=CC(=C(C=C4)Cl)O
Outline: as §1

[7] = compound: C1=CC=C2C(=C1)C3=NNC4=CC=CC(=C43)C2=O
Outline: as §1

[8] = compound: C1CCN(C1)C(=O)NC2=CC=CC(=C2)NC3=NC=C(C(=N3)NCCC4=CN=CN4)Br
Outline: as §1

[9] = compound: C1CN(CCC1(CC2=CC=C(C=C2)Cl)N)C3=NC=NC4=C3C=CN4
Outline: as §1

Sequence of UniProt Q9Y5Q8 (Q9Y5Q8 whole entry, looked up): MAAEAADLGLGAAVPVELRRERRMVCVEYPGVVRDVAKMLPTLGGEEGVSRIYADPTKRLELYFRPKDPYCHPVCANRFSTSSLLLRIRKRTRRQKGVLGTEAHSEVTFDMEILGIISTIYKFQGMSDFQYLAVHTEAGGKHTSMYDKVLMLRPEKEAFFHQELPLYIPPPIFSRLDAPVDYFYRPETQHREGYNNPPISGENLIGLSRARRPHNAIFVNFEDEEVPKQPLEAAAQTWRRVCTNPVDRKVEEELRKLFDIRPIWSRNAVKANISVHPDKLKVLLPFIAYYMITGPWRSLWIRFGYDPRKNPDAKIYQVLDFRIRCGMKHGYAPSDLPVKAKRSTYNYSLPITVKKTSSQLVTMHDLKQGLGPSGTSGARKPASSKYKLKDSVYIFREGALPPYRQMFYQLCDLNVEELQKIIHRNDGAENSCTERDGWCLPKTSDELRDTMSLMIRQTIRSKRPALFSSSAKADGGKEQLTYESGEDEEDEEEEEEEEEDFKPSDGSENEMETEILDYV
Sequence of UniProt P49841 (P49841 whole entry, looked up): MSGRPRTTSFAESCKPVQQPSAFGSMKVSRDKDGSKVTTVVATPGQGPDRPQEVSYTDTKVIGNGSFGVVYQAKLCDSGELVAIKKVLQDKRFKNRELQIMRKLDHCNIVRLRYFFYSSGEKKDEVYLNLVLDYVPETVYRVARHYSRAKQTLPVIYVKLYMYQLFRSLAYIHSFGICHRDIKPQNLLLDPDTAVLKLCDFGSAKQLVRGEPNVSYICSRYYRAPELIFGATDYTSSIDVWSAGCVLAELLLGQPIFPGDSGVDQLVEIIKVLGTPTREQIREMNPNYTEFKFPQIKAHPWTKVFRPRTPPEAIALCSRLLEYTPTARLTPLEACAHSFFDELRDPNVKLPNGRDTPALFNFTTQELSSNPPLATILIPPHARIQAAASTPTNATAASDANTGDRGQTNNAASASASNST
Sequence of UniProt Q658Y4 (Q658Y4 whole entry, looked up): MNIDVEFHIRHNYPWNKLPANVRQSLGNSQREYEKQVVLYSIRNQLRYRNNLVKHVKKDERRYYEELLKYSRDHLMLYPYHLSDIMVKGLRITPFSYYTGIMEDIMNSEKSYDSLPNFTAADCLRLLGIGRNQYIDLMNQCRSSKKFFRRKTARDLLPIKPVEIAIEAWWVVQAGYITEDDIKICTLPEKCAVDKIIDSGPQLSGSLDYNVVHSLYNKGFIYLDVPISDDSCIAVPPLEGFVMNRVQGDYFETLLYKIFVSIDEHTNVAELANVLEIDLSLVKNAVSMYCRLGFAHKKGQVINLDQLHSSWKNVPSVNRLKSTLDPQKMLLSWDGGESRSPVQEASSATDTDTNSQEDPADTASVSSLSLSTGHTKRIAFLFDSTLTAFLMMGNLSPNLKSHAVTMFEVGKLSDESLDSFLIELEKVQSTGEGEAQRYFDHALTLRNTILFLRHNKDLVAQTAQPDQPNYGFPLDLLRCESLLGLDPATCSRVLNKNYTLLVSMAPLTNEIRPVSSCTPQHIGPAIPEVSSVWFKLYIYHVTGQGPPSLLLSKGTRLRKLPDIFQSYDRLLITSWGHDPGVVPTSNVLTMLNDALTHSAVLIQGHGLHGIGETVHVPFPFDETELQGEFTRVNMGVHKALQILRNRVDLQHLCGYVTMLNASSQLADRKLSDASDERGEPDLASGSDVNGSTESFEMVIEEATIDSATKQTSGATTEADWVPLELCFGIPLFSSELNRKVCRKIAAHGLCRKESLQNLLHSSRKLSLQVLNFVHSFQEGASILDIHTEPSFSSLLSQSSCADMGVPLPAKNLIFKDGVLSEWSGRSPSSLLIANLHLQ
Sequence of UniProt Q10472 (Q10472 whole entry, looked up): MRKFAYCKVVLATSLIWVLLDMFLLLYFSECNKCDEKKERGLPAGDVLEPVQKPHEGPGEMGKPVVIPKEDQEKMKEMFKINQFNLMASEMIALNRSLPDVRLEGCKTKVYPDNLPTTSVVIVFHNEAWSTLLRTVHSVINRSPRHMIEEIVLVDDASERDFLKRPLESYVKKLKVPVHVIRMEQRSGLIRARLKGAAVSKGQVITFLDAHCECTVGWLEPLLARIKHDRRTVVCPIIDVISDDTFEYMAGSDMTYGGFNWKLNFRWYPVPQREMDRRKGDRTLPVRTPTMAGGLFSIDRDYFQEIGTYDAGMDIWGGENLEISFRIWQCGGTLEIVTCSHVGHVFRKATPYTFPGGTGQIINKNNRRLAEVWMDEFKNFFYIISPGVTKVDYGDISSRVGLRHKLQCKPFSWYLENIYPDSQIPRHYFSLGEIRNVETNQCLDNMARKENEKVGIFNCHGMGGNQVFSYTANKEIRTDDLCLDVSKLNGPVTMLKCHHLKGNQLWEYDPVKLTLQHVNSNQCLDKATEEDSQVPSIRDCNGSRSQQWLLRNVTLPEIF
Sequence of UniProt Q8N4A0 (Q8N4A0 whole entry, looked up): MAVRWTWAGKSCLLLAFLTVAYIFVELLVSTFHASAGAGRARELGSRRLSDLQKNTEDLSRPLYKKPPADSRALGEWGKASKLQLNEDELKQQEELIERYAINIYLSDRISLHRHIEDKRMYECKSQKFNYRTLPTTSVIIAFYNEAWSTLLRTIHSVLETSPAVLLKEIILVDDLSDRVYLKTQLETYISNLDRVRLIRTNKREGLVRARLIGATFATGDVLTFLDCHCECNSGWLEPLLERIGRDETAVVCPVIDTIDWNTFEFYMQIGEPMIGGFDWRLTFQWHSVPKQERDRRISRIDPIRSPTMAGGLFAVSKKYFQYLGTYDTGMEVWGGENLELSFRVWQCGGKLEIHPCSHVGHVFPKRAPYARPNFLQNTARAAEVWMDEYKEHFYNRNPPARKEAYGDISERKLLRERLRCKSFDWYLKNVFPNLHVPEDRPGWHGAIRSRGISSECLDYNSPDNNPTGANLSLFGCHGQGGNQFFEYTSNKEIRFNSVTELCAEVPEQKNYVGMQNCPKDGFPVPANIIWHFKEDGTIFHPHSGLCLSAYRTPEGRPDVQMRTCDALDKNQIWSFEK
Sequence of UniProt P40939 (P40939 whole entry, looked up): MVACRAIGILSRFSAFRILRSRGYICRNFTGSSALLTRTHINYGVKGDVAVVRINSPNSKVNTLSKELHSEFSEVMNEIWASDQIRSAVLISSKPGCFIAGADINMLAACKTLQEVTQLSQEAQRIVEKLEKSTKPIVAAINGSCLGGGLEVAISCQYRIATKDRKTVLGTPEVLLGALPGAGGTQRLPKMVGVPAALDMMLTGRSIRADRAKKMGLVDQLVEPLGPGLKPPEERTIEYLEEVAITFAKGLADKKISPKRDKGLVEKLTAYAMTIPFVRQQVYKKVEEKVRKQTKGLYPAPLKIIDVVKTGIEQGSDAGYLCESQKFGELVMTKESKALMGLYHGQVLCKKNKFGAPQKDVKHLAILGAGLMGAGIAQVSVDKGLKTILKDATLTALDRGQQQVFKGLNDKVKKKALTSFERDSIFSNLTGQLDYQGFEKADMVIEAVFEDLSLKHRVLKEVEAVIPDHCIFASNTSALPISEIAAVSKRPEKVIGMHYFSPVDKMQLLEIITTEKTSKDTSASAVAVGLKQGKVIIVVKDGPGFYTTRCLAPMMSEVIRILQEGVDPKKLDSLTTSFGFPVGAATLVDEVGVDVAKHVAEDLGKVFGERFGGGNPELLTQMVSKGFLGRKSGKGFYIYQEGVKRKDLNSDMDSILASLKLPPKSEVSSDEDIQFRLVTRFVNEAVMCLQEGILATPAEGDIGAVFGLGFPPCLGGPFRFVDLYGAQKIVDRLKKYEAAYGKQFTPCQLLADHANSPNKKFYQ
Sequence of UniProt Q7Z4H3 (Q7Z4H3 whole entry, looked up): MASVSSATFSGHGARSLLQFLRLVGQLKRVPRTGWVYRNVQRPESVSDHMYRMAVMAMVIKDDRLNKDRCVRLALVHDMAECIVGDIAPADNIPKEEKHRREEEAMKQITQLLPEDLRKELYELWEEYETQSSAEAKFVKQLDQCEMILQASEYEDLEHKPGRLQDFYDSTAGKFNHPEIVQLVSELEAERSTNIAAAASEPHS
Sequence of UniProt O15228 (O15228 whole entry, looked up): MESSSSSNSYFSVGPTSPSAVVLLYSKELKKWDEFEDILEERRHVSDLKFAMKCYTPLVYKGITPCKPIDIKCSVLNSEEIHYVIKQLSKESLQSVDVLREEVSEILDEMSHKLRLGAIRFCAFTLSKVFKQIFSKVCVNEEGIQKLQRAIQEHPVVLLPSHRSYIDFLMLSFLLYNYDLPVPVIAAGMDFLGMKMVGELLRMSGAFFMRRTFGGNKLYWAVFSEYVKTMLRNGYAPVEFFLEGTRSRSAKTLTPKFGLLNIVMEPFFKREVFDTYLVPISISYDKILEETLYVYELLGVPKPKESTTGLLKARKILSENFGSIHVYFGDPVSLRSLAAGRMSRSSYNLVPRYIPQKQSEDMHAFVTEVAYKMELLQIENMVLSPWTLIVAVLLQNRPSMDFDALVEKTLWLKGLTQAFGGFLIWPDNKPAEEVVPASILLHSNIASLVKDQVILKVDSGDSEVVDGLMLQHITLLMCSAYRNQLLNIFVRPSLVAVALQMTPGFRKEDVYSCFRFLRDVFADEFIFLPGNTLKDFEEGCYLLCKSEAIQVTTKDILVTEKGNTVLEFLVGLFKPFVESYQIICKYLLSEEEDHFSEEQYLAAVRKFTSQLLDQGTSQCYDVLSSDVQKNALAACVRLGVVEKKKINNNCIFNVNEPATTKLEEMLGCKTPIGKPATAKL
Sequence of UniProt O95363 (O95363 whole entry, looked up): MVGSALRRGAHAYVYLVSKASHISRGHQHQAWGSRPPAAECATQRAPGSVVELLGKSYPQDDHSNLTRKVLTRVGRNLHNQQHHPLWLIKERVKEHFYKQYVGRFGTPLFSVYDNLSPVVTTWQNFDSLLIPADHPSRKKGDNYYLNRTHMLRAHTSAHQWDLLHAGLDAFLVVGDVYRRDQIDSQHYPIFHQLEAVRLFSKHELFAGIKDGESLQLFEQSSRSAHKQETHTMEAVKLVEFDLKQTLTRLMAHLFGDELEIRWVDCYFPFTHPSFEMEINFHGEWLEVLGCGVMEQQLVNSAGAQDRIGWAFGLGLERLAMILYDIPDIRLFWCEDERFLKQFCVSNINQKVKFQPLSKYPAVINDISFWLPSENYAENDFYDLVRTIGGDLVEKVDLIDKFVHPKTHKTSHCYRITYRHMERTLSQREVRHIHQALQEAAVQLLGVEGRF

Target | log2 fold change (erlotinib) | log2 fold change [1] | log2 fold change [2] | log2 fold change [3] | log2 fold change [4] | log2 fold change [5] | log2 fold change [6] | log2 fold change [7] | log2 fold change [8] | log2 fold change [9]
GALNT4 (UniProt Q8N4A0) | 0.077 | 0.062 | 0.075 | 0.026 | 0.086 | 0.044 | -0.012 | 0.008 | 0.006 | 0.005
GALC (UniProt P54803) | -0.023 | -0.002 | -0.051 | 0.041 | 0.009 | 0.028 | -0.017 | -0.011 | -0.032 | 0.08
GNAI3 (UniProt P08754) | -0.078 | -0.038 | -0.01 | 0.205 | 0.021 | 0 | 0.036 | -0.026 | -0.047 | 0.026
GNPAT (UniProt O15228) | 0.067 | 0.112 | 0.075 | -0.001 | 0.073 | 0.03 | 0.057 | 0.019 | -0.003 | 0.058
HDGFL2 (UniProt Q7Z4V5) | 0.002 | 0.001 | 0.042 | -0.006 | -0.046 | 0.048 | -0.01 | -0.046 | 0.033 | 0.057
GALK1 isoform 2 (UniProt P51570) | 0.002 | 0.082 | 0.158 | -0.023 | -0.08 | 0.016 | 0.07 | 0.055 | -0.094 | 0.076
GEMIN5 (UniProt Q8TEQ6) | -0.007 | 0.066 | -0.049 | 0.023 | 0.037 | 0.045 | 0.01 | 0.01 | 0.015 | 0.017
GSTT1 (UniProt P30711) | 0.037 | -0.007 | 0.275 | 0.033 | 0.114 | 0.037 | -0.044 | -0.031 | 0.003 | -0.028
FAM91A1 (UniProt Q658Y4) | 0.005 | 0.019 | 0.168 | 0.082 | 0.019 | -0.017 | -0.033 | 0.069 | -0.057 | -0.152
HNRNPUL1 (UniProt Q9BUJ2) | 0.022 | -0.009 | 0.018 | -0.012 | 0.001 | -0.01 | 0.004 | 0.014 | 0.029 | -0.048
GTF2A2 (UniProt P52657) | -0.057 | 0.048 | 0.089 | -0.005 | 0.132 | 0.038 | -0.002 | -0.02 | 0.008 | 0.07
GSK3B isoform 2 (UniProt P49841) | -0.024 | -0.051 | 0.007 | 0.027 | 0.038 | -0.013 | 0.095 | 0.091 | 0.042 | 0.159
GTF3C5 isoform 3 (UniProt Q9Y5Q8) | 0.085 | 0.293 | -0.078 | -0.049 | -0.413 (active) | -0.056 | -0.089 | 0.079 | -0.067 | -0.038
H2AFX (UniProt P16104) | 0.05 | -0.243 | -0.54 | 0.072 | 0.014 | 0.274 | -0.087 | -0.049 | 0.231 | -0.319
FBXO6 (UniProt Q9NRD1) | -0.069 | 0.046 | 0.075 | 0.007 | 0.048 | 0.007 | 0.021 | 0.002 | -0.031 | 0
GSTM4 (UniProt Q03013) | 0.084 | -0.029 | 0.217 | -0.002 | -0.038 | 0.268 | -0.031 | -0.128 | 0.018 | 0.062
HDDC2 (UniProt Q7Z4H3) | -0.014 | 0.059 | 0.039 | 0.018 | -0.072 | 0.034 | 0.292 (active) | 0.024 | -0.039 | 0.076
FASTKD1 (UniProt Q53R41) | 0.207 | 0.219 | 0.142 | -0.051 | -0.072 | -0.033 | 0.281 | 0.093 | -0.108 | -0.014
HPCAL1 (UniProt P37235) | 0.011 | 0.048 | 0.029 | 0 | 0 | 0.057 | -0.063 | 0.002 | 0.013 | -0.034
HADHA (UniProt P40939) | -0.085 | 0.122 | 0.044 | -0.18 | 0.042 | 0.02 | 0.07 | 0.271 | -0.214 | 0.171
HIP1 (UniProt O00291) | 0.018 | 0.033 | 0.046 | -0.004 | 0.018 | -0.056 | 0.011 | -0.166 | -0.209 | 0.09
GALNT1 (UniProt Q10472) | -0.001 | -0.014 | -0.069 | 0.022 | 0.031 | 0.006 | 0.06 | -0.003 | 0.004 | 0.06
GYG1 (UniProt P46976) | -0.064 | 0.016 | -0.23 | 0.005 | 0.089 | -0.039 | -0.109 | 0.083 | -0.075 | -0.027
GCC2 (UniProt Q8IWJ2) | -0.062 | 0 | -0.155 | -0.017 | -0.076 | 0.034 | -0.032 | -0.021 | -0.054 | -0.154
FBXO3 (UniProt Q9UK99) | 0.01 | 0.044 | 0.141 | -0.018 | -0.038 | 0.062 | 0.112 | -0.003 | -0.029 | 0.002
GDI1 (UniProt P31150) | -0.009 | 0.025 | 0.03 | 0.014 | 0.007 | 0.007 | -0.021 | -0.001 | 0.015 | 0.008
GLB1 (UniProt P16278) | -0.082 | 0.038 | 0 | -0.006 | 0.018 | -0.028 | 0.013 | -0.011 | 0.017 | -0.009
HAUS4 (UniProt Q9H6D7) | -0.112 | 0.097 | 0.041 | -0.095 | 0.018 | -0.065 | -0.085 | -0.087 | -0.001 | 0.001
FARS2 (UniProt O95363) | 0 | 0.081 | -0.046 | 0.061 | -0.03 | -0.018 | 0.014 | 0.065 | 0.084 | -0.057
GNG5 (UniProt P63218) | -0.07 | 0.01 | 0.436 (active) | 0.089 | 0.031 | -0.001 | 0.072 | 0.038 | -0.037 | -0.044

Reference: the supplement of paper PMC10849652
